# Source: ChEMBL document CHEMBL1961873, “Compounds: GSK PKIS; Assays: Nanosyn kinase panel” (2012)
# What was measured:
# [1] = biological target: T1, Inhibitor of nuclear factor kappa-B kinase subunit epsilon (Homo sapiens) (UniProt Q14164); details: at 1 µM;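 also: reported values are averaged percent inhibition figures against human IKKε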
# T1 sequence (whole entry): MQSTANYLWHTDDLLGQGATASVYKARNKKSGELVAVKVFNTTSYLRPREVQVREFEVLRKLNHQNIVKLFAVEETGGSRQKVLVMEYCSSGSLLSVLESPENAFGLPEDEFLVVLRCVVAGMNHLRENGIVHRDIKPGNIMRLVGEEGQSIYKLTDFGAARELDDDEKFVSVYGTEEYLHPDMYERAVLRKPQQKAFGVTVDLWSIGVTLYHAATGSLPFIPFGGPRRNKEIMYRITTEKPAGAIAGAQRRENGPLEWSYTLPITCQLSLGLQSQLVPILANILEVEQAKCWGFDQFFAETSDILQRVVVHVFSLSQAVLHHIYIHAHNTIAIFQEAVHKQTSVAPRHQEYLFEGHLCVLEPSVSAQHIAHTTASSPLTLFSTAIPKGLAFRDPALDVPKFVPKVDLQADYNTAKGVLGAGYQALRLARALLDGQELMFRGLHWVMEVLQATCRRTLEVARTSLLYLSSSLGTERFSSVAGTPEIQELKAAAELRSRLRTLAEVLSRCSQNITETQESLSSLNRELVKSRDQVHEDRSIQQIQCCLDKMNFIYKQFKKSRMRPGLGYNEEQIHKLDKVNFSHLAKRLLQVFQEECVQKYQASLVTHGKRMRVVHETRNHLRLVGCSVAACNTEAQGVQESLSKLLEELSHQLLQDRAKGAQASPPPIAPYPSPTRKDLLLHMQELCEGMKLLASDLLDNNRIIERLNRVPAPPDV
# [2] = biological target: T2, Serine/threonine-protein kinase Nek1 (Homo sapiens) (UniProt Q96PY6); details: at 0.1 µM
# T2 sequence (whole entry): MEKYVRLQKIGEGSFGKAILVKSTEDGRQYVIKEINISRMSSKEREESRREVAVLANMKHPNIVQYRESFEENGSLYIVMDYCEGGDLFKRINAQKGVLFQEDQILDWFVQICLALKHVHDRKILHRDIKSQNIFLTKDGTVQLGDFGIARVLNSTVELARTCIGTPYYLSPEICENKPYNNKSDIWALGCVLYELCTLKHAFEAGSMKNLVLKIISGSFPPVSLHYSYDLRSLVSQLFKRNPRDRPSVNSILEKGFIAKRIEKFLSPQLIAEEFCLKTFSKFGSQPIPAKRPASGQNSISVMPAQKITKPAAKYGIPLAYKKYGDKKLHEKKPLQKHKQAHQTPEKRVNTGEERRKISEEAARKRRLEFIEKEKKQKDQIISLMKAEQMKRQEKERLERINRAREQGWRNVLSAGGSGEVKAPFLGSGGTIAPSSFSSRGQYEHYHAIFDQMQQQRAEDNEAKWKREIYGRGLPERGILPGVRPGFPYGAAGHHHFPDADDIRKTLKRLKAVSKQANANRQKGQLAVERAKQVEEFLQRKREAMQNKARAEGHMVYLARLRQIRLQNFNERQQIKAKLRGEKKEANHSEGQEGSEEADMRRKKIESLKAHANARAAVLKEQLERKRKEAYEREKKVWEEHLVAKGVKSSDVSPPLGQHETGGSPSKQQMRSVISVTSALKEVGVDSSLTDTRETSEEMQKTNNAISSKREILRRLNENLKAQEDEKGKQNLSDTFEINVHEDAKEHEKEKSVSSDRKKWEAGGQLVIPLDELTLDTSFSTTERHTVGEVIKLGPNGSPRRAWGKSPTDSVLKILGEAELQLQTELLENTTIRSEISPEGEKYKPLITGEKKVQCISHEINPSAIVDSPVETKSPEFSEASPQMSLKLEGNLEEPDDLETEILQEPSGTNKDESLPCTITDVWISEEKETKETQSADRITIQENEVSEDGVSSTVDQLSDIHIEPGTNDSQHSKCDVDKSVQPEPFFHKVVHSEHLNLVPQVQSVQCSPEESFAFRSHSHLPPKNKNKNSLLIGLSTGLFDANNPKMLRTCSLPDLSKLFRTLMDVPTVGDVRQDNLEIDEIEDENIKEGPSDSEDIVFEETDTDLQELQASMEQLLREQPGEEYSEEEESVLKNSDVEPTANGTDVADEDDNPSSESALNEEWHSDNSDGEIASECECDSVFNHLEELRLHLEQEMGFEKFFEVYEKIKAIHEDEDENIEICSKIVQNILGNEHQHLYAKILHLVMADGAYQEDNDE
# [3] = biological target: T2, Serine/threonine-protein kinase Nek1 (Homo sapiens); details: at 1 µM
# [4] = biological target: T3, Serine/threonine-protein kinase Nek2 (Homo sapiens) (UniProt P51955); details: at 0.1 µM
# T3 sequence (whole entry): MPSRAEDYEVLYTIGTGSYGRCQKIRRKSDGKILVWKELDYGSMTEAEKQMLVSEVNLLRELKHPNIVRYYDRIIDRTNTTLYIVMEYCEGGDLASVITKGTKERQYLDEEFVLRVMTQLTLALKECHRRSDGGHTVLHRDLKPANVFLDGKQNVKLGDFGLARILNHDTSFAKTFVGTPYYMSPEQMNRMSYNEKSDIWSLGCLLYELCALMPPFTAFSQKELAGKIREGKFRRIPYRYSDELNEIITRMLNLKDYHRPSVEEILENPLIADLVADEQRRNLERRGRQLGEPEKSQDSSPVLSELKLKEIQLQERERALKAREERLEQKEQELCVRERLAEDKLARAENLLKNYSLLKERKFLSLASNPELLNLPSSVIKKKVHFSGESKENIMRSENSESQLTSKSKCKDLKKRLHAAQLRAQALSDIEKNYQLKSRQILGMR
# [5] = biological target: T3, Serine/threonine-protein kinase Nek2 (Homo sapiens); details: at 1 µM
# [6] = biological target: Serine/threonine-protein kinase Nek6 (Homo sapiens) (UniProt Q9HC98); details: at 0.1 µM
# Chain of Serine/threonine-protein kinase Nek6 (Homo sapiens) (Q9HC98 whole entry): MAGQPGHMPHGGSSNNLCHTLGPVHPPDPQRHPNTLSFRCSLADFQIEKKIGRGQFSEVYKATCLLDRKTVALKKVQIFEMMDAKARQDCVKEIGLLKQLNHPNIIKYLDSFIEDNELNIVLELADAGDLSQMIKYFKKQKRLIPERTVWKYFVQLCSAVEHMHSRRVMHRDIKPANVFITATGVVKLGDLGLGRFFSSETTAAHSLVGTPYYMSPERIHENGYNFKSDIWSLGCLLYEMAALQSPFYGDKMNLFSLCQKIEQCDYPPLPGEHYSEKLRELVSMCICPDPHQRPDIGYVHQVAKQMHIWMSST
# [7] = biological target: Serine/threonine-protein kinase Nek6 (Homo sapiens) (UniProt Q9HC98); details: at 1 µM
# [8] = biological target: Serine/threonine-protein kinase Nek7 (Homo sapiens) (UniProt Q8TDX7); details: at 0.1 µM
# Chain of Serine/threonine-protein kinase Nek7 (Homo sapiens) (Q8TDX7 whole entry, looked up): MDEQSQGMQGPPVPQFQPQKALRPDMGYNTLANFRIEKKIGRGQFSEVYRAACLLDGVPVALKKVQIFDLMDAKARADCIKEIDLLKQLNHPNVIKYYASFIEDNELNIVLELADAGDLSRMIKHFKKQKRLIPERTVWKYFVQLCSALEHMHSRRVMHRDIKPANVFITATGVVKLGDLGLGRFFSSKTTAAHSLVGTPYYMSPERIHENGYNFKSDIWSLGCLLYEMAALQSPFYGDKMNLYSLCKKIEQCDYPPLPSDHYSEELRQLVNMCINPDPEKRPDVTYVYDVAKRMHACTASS
# [9] = biological target: Serine/threonine-protein kinase Nek7 (Homo sapiens) (UniProt Q8TDX7); details: at 1 µM
# [10] = biological target: T4, Serine/threonine-protein kinase Nek9 (Homo sapiens) (UniProt Q8TD19); details: at 0.1 µM
# T4 sequence (whole entry): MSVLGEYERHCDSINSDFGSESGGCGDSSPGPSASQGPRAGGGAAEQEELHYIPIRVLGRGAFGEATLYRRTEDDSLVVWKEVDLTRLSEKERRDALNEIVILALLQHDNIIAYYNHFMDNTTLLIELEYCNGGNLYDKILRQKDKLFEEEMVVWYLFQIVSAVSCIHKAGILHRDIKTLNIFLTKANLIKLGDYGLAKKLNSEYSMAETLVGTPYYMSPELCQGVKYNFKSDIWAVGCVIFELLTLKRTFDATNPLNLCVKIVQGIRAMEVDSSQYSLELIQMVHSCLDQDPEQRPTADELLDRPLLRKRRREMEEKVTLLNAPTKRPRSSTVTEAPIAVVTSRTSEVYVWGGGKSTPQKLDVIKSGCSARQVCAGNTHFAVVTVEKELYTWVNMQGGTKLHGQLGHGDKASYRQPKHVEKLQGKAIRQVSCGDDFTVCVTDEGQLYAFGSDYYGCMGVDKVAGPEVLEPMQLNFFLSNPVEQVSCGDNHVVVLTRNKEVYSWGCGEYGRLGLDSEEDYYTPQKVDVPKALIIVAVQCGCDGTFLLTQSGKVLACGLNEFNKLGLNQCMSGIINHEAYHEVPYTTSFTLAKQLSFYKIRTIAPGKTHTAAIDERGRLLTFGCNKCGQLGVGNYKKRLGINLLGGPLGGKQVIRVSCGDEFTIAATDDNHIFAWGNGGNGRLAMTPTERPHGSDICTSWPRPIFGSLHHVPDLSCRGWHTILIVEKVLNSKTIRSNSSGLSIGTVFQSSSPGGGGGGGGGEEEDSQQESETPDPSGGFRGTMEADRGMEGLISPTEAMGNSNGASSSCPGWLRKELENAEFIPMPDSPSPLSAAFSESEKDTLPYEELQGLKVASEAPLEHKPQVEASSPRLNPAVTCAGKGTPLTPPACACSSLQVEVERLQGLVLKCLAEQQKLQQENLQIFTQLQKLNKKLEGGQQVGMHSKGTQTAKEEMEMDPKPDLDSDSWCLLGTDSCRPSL
# [11] = biological target: T4, Serine/threonine-protein kinase Nek9 (Homo sapiens); details: at 1 µM
# [12] = biological target: Serine/threonine-protein kinase PLK1 (Homo sapiens) (UniProt P53350); details: at 0.1 µM
# Chain of Serine/threonine-protein kinase PLK1 (Homo sapiens) (P53350 whole entry): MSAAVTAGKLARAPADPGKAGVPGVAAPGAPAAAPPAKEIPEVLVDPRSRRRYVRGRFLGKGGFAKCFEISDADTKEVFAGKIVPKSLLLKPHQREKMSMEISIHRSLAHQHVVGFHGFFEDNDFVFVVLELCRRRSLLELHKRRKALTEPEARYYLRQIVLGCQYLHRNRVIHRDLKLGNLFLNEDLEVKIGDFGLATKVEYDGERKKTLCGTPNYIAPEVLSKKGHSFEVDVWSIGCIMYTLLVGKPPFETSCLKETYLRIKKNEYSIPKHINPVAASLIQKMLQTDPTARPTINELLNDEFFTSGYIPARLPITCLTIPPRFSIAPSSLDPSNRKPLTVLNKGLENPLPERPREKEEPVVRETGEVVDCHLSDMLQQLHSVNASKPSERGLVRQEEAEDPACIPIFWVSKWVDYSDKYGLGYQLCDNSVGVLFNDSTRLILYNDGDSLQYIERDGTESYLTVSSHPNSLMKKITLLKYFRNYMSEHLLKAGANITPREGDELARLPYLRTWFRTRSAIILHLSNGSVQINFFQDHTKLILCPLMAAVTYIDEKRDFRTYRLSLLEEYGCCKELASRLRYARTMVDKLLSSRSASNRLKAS
# [13] = biological target: Serine/threonine-protein kinase PLK1 (Homo sapiens) (UniProt P53350); details: at 1 µM
# [14] = biological target: T5, Dual specificity protein kinase TTK (Homo sapiens) (UniProt P33981); details: at 0.1 µM
# T5 sequence (whole entry): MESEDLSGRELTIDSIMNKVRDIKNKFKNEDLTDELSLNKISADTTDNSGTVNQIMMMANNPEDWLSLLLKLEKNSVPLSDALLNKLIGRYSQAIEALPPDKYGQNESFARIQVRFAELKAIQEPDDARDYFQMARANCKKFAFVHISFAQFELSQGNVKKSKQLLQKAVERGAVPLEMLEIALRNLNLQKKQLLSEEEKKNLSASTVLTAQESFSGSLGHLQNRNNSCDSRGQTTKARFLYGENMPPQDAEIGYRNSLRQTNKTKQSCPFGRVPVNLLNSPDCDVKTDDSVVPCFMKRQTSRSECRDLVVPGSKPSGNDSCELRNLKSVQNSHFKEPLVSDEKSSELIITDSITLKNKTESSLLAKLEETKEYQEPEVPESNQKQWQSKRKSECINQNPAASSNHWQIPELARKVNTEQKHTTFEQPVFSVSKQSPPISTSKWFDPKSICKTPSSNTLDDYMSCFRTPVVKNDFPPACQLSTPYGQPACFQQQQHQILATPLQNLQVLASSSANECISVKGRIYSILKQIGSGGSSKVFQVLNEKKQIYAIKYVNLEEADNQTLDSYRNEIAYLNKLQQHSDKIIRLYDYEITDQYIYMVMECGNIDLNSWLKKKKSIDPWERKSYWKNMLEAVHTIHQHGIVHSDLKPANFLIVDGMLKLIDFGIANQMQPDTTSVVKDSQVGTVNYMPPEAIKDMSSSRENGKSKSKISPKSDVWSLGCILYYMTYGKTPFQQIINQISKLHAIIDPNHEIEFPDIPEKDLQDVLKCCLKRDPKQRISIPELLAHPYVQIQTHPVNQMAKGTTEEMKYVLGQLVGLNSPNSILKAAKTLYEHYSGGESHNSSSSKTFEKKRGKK
# [15] = system: T6, Receptor-type tyrosine-protein kinase FLT3 (Homo sapiens), P36888 [D835Y]; details: at 1 µM
# T6 sequence (whole entry): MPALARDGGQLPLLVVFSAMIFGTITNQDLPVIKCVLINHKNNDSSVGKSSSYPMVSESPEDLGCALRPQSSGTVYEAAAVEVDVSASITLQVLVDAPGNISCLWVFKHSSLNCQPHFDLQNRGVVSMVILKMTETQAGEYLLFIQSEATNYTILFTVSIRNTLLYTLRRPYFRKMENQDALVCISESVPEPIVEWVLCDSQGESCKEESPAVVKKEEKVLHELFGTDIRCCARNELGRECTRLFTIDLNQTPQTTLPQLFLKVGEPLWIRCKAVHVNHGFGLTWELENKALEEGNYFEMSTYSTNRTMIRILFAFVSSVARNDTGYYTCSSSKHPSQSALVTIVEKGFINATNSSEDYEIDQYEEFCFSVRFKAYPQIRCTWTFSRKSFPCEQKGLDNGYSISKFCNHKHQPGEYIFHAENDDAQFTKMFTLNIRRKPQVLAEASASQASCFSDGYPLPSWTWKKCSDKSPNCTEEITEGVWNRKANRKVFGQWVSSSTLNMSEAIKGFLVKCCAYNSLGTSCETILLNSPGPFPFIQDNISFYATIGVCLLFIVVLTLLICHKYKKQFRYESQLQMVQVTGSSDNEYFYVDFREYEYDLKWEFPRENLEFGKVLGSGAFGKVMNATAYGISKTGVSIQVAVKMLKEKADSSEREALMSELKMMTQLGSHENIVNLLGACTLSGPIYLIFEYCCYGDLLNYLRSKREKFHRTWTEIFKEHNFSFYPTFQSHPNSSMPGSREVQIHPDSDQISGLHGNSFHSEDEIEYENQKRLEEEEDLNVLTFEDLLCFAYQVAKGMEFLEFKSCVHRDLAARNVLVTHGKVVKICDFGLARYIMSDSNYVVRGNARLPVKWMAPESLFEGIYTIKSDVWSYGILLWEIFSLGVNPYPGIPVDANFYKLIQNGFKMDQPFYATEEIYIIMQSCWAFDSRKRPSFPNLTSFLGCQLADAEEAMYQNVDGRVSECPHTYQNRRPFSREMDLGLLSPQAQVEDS
# [16] = biological target: Vascular endothelial growth factor receptor 3 (Homo sapiens) (UniProt P35916); details: at 0.1 µM
# Chain of Vascular endothelial growth factor receptor 3 (Homo sapiens) (P35916 whole entry): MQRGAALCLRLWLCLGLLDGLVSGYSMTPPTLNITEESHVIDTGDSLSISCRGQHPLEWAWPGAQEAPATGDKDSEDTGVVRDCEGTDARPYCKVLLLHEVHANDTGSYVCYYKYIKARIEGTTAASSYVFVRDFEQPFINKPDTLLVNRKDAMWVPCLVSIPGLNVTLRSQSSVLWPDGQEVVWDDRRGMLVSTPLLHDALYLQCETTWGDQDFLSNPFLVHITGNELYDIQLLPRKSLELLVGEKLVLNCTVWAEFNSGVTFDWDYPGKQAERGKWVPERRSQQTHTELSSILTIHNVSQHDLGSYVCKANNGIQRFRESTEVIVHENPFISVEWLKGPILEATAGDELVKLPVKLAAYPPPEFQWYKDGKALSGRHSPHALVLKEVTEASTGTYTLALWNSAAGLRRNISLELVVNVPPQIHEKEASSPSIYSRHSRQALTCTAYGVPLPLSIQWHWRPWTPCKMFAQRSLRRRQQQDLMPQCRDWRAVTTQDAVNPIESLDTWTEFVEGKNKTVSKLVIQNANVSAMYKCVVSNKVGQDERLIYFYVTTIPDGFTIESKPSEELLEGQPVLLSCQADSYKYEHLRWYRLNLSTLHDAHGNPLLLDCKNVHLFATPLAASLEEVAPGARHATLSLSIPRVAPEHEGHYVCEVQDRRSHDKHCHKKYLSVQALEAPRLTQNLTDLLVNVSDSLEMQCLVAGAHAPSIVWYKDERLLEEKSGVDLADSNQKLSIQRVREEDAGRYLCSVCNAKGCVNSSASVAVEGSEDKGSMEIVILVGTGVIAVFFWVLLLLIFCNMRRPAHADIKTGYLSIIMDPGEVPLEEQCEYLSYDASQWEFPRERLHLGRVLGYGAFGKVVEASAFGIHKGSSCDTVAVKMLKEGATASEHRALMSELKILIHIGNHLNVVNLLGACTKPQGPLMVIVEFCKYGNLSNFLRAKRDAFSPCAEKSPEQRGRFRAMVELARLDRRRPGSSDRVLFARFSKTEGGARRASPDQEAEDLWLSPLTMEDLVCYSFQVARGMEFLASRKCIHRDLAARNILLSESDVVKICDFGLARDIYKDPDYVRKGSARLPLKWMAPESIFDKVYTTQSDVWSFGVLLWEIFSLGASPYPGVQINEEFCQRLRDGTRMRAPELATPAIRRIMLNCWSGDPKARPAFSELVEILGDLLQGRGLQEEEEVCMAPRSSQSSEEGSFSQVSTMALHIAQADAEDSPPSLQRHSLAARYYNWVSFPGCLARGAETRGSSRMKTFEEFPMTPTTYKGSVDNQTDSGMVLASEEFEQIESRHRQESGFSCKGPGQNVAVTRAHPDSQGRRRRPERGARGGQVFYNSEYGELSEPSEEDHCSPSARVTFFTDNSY
# [17] = biological target: Vascular endothelial growth factor receptor 3 (Homo sapiens) (UniProt P35916); details: at 1 µM
# [18] = biological target: Macrophage colony-stimulating factor 1 receptor (Homo sapiens) (UniProt P07333); details: at 0.1 µM
# Chain of Macrophage colony-stimulating factor 1 receptor (Homo sapiens) (P07333 whole entry): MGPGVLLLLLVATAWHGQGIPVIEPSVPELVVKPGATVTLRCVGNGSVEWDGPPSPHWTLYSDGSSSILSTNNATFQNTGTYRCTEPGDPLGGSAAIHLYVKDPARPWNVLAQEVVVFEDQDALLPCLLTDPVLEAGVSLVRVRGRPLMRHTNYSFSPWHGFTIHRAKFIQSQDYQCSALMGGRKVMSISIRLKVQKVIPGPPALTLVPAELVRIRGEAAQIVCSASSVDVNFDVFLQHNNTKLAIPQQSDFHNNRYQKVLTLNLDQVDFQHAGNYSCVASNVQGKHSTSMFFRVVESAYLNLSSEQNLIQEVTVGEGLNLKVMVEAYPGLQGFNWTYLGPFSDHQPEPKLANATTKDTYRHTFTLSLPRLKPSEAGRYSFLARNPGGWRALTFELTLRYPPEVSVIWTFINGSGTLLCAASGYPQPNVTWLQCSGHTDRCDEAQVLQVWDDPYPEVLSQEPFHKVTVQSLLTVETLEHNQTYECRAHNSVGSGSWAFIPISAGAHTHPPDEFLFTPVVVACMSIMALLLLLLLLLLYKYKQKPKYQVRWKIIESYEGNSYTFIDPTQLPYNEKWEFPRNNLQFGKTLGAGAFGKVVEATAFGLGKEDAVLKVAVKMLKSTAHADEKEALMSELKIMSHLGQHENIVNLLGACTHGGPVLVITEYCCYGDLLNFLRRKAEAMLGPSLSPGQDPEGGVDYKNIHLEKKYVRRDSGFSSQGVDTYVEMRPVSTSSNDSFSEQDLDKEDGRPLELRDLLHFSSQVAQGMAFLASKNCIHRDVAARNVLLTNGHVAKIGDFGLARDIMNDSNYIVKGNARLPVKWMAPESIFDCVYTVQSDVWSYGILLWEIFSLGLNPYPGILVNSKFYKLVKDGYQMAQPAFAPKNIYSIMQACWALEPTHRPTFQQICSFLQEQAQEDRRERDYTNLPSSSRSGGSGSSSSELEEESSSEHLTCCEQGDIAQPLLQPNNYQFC
# [19] = biological target: Macrophage colony-stimulating factor 1 receptor (Homo sapiens) (UniProt P07333); details: at 1 µM
# [20] = biological target: Tyrosine-protein kinase Fyn (Homo sapiens) (UniProt P06241); details: at 0.1 µM
# Chain of Tyrosine-protein kinase Fyn (Homo sapiens) (P06241 2-537 limits assumed): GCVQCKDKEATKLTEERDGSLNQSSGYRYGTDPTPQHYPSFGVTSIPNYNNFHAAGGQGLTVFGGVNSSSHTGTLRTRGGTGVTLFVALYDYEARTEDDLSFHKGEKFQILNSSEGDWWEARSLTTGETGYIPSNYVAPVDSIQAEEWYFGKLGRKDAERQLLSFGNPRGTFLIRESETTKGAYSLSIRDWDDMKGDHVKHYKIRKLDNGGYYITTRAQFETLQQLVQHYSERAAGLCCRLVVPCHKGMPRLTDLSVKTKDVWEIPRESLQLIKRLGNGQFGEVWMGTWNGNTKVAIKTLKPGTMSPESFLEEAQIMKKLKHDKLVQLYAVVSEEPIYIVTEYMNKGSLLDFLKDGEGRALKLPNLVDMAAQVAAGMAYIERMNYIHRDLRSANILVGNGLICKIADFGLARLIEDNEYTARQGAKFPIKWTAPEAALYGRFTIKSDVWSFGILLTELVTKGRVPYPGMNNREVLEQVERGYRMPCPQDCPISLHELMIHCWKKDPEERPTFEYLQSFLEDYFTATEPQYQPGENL
SMILES,inhibition [1],inhibition [2],inhibition [3],inhibition [4],inhibition [5],inhibition [6],inhibition [7],inhibition [8],inhibition [9],inhibition [10],inhibition [11],inhibition [12],inhibition [13],inhibition [14],inhibition [15],inhibition [16],inhibition [17],inhibition [18],inhibition [19],inhibition [20]
NC(=O)c1sc(-n2cnc3ccc(C(F)(F)F)cc32)cc1OCc1ccccc1Br,6.28%,3%,3.1%,4.34%,5.43%,3.44%,3.3%,5.57%,3.81%,8.05%,28.9%,81.4%,94.3%,8.68%,5.89%,-1.7%,3.99%,0.91%,3.49%,2.36%
CCn1c(-c2nonc2N)nc2c(C#CC(C)(C)O)nc(OC[C@H](N)c3ccccc3)cc21,37.9%,2.39%,2.81%,2.31%,4.1%,-0.95%,1.56%,1.87%,3.72%,6.95%,3.62%,3.81%,7.68%,7.61%,1.02%,16.6%,62.6%,3.84%,5.51%,2.39%
